Laboratory results from PubChem BioAssay AID689 (Sanford-Burnham Center for Chemical Genomics, 2007).
In all, about 62,000 compounds went through this assay and about 80 (0.1%) were called active. The rule behind the calls is not given here. Not all results are given here. Results with a measured potency or affinity are listed apart.

Each molecule was assayed against Ephrin type-A receptor 4 (Mus musculus) (UniProt Q03137) (assay: inhibitors of EphA4 binding to KYL peptide, primary screen, biochemical, colorimetric, mouse EphA4 (AID 689)). Details: EphA4-AP binding to KYL peptide, pNPP A405, at 10 µM, stronger effect = higher value.
Sequence of Ephrin type-A receptor 4 (Mus musculus) (Q03137 whole entry, looked up): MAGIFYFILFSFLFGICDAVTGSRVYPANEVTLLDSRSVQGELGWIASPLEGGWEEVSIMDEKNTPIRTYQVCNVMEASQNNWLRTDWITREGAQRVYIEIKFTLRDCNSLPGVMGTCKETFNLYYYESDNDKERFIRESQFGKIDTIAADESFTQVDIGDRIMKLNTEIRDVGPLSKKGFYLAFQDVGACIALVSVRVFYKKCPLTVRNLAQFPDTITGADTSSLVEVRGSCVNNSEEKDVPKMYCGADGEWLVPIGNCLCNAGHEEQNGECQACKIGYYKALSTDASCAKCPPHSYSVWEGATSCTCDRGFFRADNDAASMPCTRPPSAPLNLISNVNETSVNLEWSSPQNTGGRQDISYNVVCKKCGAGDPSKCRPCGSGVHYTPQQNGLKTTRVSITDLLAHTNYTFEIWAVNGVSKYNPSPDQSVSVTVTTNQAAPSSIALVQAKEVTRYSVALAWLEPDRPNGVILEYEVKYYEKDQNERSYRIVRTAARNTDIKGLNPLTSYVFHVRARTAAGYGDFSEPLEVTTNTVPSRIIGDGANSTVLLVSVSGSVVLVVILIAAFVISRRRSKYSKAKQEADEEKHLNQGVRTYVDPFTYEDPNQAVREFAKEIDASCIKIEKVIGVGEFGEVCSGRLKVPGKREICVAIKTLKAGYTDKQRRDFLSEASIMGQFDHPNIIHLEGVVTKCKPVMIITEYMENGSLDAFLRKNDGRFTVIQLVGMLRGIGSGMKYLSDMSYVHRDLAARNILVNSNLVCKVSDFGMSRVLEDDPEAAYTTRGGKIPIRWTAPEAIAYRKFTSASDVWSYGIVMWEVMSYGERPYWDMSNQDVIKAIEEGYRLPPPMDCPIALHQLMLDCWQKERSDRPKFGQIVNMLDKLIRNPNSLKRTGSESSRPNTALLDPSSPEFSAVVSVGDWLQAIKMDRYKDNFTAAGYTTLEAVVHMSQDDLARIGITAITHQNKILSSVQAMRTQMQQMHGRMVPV

inhibition, inactive:
O=C(c1ccccc1[N+](=O)[O-])N1CCN(C/C=C/c2ccccc2)CC1 -10.3% [this sample at 5 µg/mL]
CCOc1cc(/C=C2/SC(=S)N(CC)C2=O)ccc1OCc1ccccc1Cl 5% [this sample at 5 µg/mL]
CCn1c2ccccc2c2nc3ccccc3nc21 40.1%
Cn1c2ccc(Cl)cc2c2nc3ccccc3nc21 -1.5%
Cc1cc(NC(=O)CSc2nnc(C3COc4ccccc4O3)o2)no1 (stereo not drawn) -5.5%
N#CC1=C(N)C(C#N)(C#N)C(c2cccnc2)C2CCCC=C12 (stereo not drawn) -10%
O=C1/C(=C/C=C/c2ccccc2)SC(=S)N1c1cccc(C(F)(F)F)c1 3.3% [this sample at 5 µg/mL]
COC(=O)CN1C(=O)/C(=C\C=C\c2ccccc2)SC1=S 7.7% [this sample at 5 µg/mL]
CCOCCCNc1nc2c(C)cccn2c(=O)c1/C=C1\SC(=S)N(CC(C)C)C1=O -4.7%
CCCN1C(=O)/C(=C/c2c(NCCCOC(C)C)nc3c(C)cccn3c2=O)SC1=S 38.4%
COc1ccc(/C=C/C(=O)CC(=O)C(Cl)(Cl)Cl)cc1 5.9% [this sample at 5 µg/mL]
Cc1nnc(NC(=O)c2sc3nc(-c4cccs4)cc(C(F)(F)F)c3c2N)s1 3.5%
Cc1c(C(=O)Nc2nccs2)sc2nc(-c3cccs3)cc(C(F)(F)F)c12 33%
CC(=O)c1cccc(NS(=O)(=O)c2cc(OCC(N)=O)c(C)cc2Cl)c1 -4%
CCOC(=O)C1=C(C)N(CCOC)C(=O)/C1=C\c1sccc1C -1.6% [this sample at 5 µg/mL]
Cc1cc(OCC(=O)O/N=C(\N)Cc2cccs2)ccc1Br -4.6%
CCSc1nnc(NC(=O)C(C)C)s1 -5.3%
CCSc1nnc(NC(=O)C(CC)(C(F)(F)F)C(F)(F)F)s1 -7.4%
Clc1ccc(CN2CCN(/N=C/c3ccc(Cl)c(Cl)c3)CC2)cc1 6% [this sample at 5 µg/mL]
Cn1nnnc1SCC(=O)c1ccco1 23.3%
Cc1ccc2nc(CSc3nc(C)cc(C)c3C#N)[nH]c2c1 5.6%
Cc1nn(-c2ccccc2)c2c1C(c1ccc(O)c(O)c1)N1C(=N2)C(Nc2ccccc2)=Nc2ccccc21 (stereo not drawn) 23.4%
Cc1cccc(NC2=Nc3ccccc3N3C2=Nc2c(c(C)nn2-c2ccccc2)C3c2ccc(O)c(O)c2)c1 (stereo not drawn) 37%
Cc1ccc(NC2=Nc3ccccc3N3C2=Nc2c(c(C)nn2-c2ccccc2)C3c2ccc(O)c(O)c2)cc1 (stereo not drawn) 27.8%
Cc1ccc(N2C(=O)c3n[nH]c(C)c3C2c2cccnc2)cc1 (stereo not drawn) -11.4%
CCCOc1nc2c(c(=O)n(C)c(=O)n2C)n1CCC -3.5%
CC(=O)c1c(C)n(-c2ccccc2)c2ccc(OCC(O)CN3CCOCC3)cc12 (stereo not drawn) -25.3%
Cn1c(=O)n(C)c2cc(S(=O)(=O)NCc3ccco3)ccc21 -8%
N#CC(c1ccc(O)cc1)N1CCCCC1 (stereo not drawn) 0.9%
Cc1ccc(NC(=O)N2CCC(C(=O)NCC(C)C)CC2)cc1 -0.8%
CC(C)OCCCNC(=O)C1CCC(=O)N1C(C)C (stereo not drawn) -3.7%
COc1ccc(S(=O)(=O)Nc2ccc(NS(=O)(=O)c3ccc(OC)cc3)c3ccccc23)cc1 -1.5% [this sample at 5 µg/mL]
CCc1ccc(S(=O)(=O)Nc2cc(Br)c(O)c3ccccc23)cc1 2.2% [this sample at 5 µg/mL]
Cc1ccc(S(=O)(=O)Oc2cccc(N3C(=O)C4CC=CCC4C3=O)c2)cc1 (stereo not drawn) -10.4%
CCN(CC(=O)Nc1ccc2c(c1)OCCO2)c1ccc(S(=O)(=O)N2CCOCC2)cn1 -6.5%
O=C(Cc1cccs1)N1CCN(c2cccc(Cl)c2)CC1 11.4% [this sample at 5 µg/mL]
COc1cccc(C2CC(=O)N3CN(c4ccccc4F)CSC3=C2C#N)c1 (stereo not drawn) 12.3%
COc1ccc(C2CC(=O)N3CN(c4ccccc4F)CSC3=C2C#N)cc1OC (stereo not drawn) -4.9%
CCOC(=O)c1c(NC(=S)Nc2ccccc2)sc2c1CCCCC2 1.6%
CCOC(=O)c1c(NC(=S)Nc2ccccc2)sc2c1CCN(CC)C2 0.4%
Cc1ccc2[nH]c(=O)c(CN(CCCN3CCOCC3)C(=O)NC3CCCCC3)cc2c1 -12%
COc1ccccc1Cc1noc(C(C)(C)NC(=O)c2ccccc2)n1 9%
CN(C)CCCNC(=O)CC(c1ccc(F)cc1)c1ccco1 (stereo not drawn) -15.3%
CCOC(=O)C1=C(c2ccccc2)N=c2s/c(=C\c3ccc(O)cc3)c(=O)n2C1c1cccs1 (stereo not drawn) 23.9%
CCOC(=O)C1=C(c2ccccc2)N=c2s/c(=C\c3ccc(O)c(OC)c3)c(=O)n2C1c1ccc(OC)cc1 (stereo not drawn) 7.7% [this sample at 5 µg/mL]
O=C(O)CCC(=O)NCCn1c(-c2ccccc2)csc1=Nc1ccccc1 -2.4%
O=C1/C(=C\c2cccnc2)SC(=S)N1C1CCS(=O)(=O)C1 (stereo not drawn) 1.1%
CCOc1ccc(-c2nn(-c3ccccc3)cc2/C=C2\SC(=S)N(CCOC)C2=O)cc1 24.2% [this sample at 5 µg/mL]
Nc1ccc(N(c2ccccc2)c2ccc(N)cc2)cc1 5.1%
CCN(Cc1ccccc1)C(=O)c1ccc([N+](=O)[O-])cc1 1.5% [this sample at 5 µg/mL]
CCOc1ccc(S(=O)(=O)N(CC(=O)Nc2ccccc2C)c2ccc(C)cc2)cc1 2% [this sample at 5 µg/mL]
Cc1cccc2sc(NC(=O)c3ccccc3C(=O)O)nc12 -11.2% [this sample at 5 µg/mL]
Cc1cccc2sc(NC(=O)c3ccc(Cl)s3)nc12 -3.3%
